Growth data for 14 compounds are collected here from PubChem BioAssay (NCI).

Compounds without any hit were thinned out: in the full panel of roughly 83,000, 20% have a hit.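 The endpoint reported here, percent growth, reads 100 for growth as untreated, 0 for no net growth and -100 for all cells dead.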 Values without a mark were called inactive. The source made the active and inactive calls. How the source made its calls: active means growth percent below 10; inactive means the rest.

Holding throughout (assay): NCI-60 one-dose screen, 48 h (100 = growth as untreated, 0 = no growth, -100 = all killed)
The subject of one experiment is SR leukemia. The settings on record: 10 µM unless noted.
The next experiment has as its system RPMI-8226 leukemia. The settings on record: 10 µM.
A further experiment has as its system OVCAR-8 ovarian. The conditions noted are these: 10 µM unless noted.
The test system of another experiment is OVCAR-5 ovarian. The conditions noted are these: 10 µM unless noted.
The subject of another experiment is OVCAR-4 ovarian. The conditions noted are these: 10 µM unless noted.
The next experiment deals with SK-OV-3 ovarian. The settings on record: 10 µM.
A further experiment concerns IGROV1 ovarian. The settings on record: 10 µM unless noted.
Another experiment has as its system HS 578T breast. The settings on record: 10 µM unless noted.
In another experiment the test system is OVCAR-3 ovarian. The conditions noted are these: 10 µM unless noted.
For a further experiment, the system named is NCI/ADR-RES ovarian. The conditions noted are these: 10 µM unless noted.

For `O=C(Nc1ccc(F)cc1)c1ccc(C(=O)Nc2ccc(F)cc2)cc1`, the growth with SR leukemia was 94.5%; in the experiment on RPMI-8226 leukemia, 113%; in the experiment on OVCAR-8 ovarian, 99.6%; in the experiment on OVCAR-5 ovarian, 101%; in the experiment on OVCAR-4 ovarian it was 93.4%; with SK-OV-3 ovarian, 103%. Also, the growth with IGROV1 ovarian was 109%; with HS 578T breast it was 106%.
As to `COc1cccc(OC)c1OC(=O)c1ccccc1`, the growth in the experiment on SR leukemia is 91.7%; with RPMI-8226 leukemia it was 96.1%; in the experiment on OVCAR-8 ovarian it was 106%; in the experiment on OVCAR-5 ovarian, 107%; with OVCAR-4 ovarian, 97.4%; in the experiment on SK-OV-3 ovarian, 106%. The growth in the experiment with IGROV1 ovarian was 116%; in the experiment on OVCAR-3 ovarian it was 123%; in the experiment with HS 578T breast it was 96.6%; with NCI/ADR-RES ovarian, 105%.
For the compound `Oc1cccc(Nc2nc(-c3ccccn3)cs2)c1`, the growth with SR leukemia was 87.8%; with RPMI-8226 leukemia it was 81.9%; with OVCAR-8 ovarian, 106%; in the experiment on OVCAR-5 ovarian, 110%; in the experiment on OVCAR-4 ovarian it was 101%; in the experiment on SK-OV-3 ovarian, 95.2%. In addition, the results for the growth in the experiment on IGROV1 ovarian, with OVCAR-3 ovarian and in the experiment with NCI/ADR-RES ovarian were 100%, 119% and 94.6%, respectively.
For `CCOC(=O)c1c(-c2cc(OC)c(OC)c(OC)c2)csc1N`, the growth with SR leukemia is 27.2%; in the experiment with RPMI-8226 leukemia, 90.3%; with OVCAR-8 ovarian, 106%; in the experiment on OVCAR-5 ovarian, 101%; with OVCAR-4 ovarian, 118%; with SK-OV-3 ovarian it was 90.9%. For the same compound, the growth in the experiment with IGROV1 ovarian was 84.3%; with OVCAR-3 ovarian it was 96.4%; in the experiment on HS 578T breast it was 104%; in the experiment with NCI/ADR-RES ovarian, 83.8%.
Consider `COc1ccc(Sc2ccc3[nH]c(=O)nc(N)c3c2)cc1`, for which the growth in the experiment on SR leukemia was 87.1%; in the experiment with RPMI-8226 leukemia it was 104%; with OVCAR-8 ovarian, 98%; in the experiment on OVCAR-5 ovarian, 100%; in the experiment with OVCAR-4 ovarian it was 99.7%; in the experiment on SK-OV-3 ovarian, 104%. For the same compound, the growth was 109% with IGROV1 ovarian, 115% in the experiment on OVCAR-3 ovarian, 106% with HS 578T breast and 103% in the experiment on NCI/ADR-RES ovarian.
Turning to `Cc1nc2cc(Nc3nc(Nc4ccc(F)cc4)nc(-c4ccc(Cl)cc4)n3)ccc2n1Cc1ccccc1`, the growth is -19.4% (active) in the experiment with SR leukemia; 0.193% (active) in the experiment on RPMI-8226 leukemia; 62.8% with OVCAR-8 ovarian; 92.3% in the experiment with OVCAR-5 ovarian; 58.6% in the experiment with OVCAR-4 ovarian; 92.9% with SK-OV-3 ovarian. In addition, the growth with IGROV1 ovarian was 48.7%; with OVCAR-3 ovarian it was 57.3%; with HS 578T breast, 75.4%; in the experiment with NCI/ADR-RES ovarian, 59.1%.
On to `Brc1ccccc1Nc1ccc2nnc(-c3ccncc3)n2n1`, for which the growth with SR leukemia was 61.7%; in the experiment on RPMI-8226 leukemia, 91.1%; in the experiment on OVCAR-8 ovarian, 100%; with OVCAR-5 ovarian it was 101%; in the experiment on OVCAR-4 ovarian, 104%; with SK-OV-3 ovarian, 102%. Further, the growth in the experiment with IGROV1 ovarian was 93.6%; in the experiment on OVCAR-3 ovarian it was 103%; with HS 578T breast it was 109%; in the experiment with NCI/ADR-RES ovarian it was 99.8%.
As to `Brc1ccc(Br)nn1`, the growth in the experiment on SR leukemia was -25.8% (active); in the experiment on RPMI-8226 leukemia, -19.7% (active); in the experiment with OVCAR-8 ovarian, -34.1% (active); in the experiment with OVCAR-5 ovarian, -58.6% (active); in the experiment with OVCAR-4 ovarian, 26%; in the experiment with IGROV1 ovarian it was -77.8% (active). The growth in the experiment on OVCAR-3 ovarian was -97.7% (active); with HS 578T breast it was -0.414% (active); in the experiment on NCI/ADR-RES ovarian it was -32.5% (active).
`CCN1CCN(c2nc3ccccc3c3c(=O)c4cc(F)ccc4sc23)CC1`: the growth is 0.85% (active) in the experiment with SR leukemia; 65.5% in the experiment with RPMI-8226 leukemia; 71% with OVCAR-8 ovarian; 79.8% in the experiment with OVCAR-5 ovarian; 63% in the experiment with OVCAR-4 ovarian; 57% in the experiment on IGROV1 ovarian. The growth was 71% in the experiment with OVCAR-3 ovarian, 62.1% with HS 578T breast and 78.3% with NCI/ADR-RES ovarian.
As to `Cc1nc2cc(Nc3nc(Cl)nc(Nc4ccc(F)cc4)n3)ccc2n1Cc1ccccc1`, the growth with SR leukemia is 57.5%; in the experiment on RPMI-8226 leukemia it was 15.3%; in the experiment with OVCAR-8 ovarian, 81.5%; in the experiment with OVCAR-5 ovarian, 86.3%; with OVCAR-4 ovarian, 85.8%; in the experiment on SK-OV-3 ovarian, 95.9%. Moreover, the growth in the experiment with IGROV1 ovarian was 83%; with HS 578T breast, 79.5%; with NCI/ADR-RES ovarian, 95.6%.
Consider `COC(=O)[C@@]12CC[C@@H](C)[C@]3(C[C@@H](c4ccoc4)OC3=O)[C@H]1CC[C@@H]1O[C@@]12C`, for which the growth is 110% with SR leukemia; 110% with RPMI-8226 leukemia; 102% with OVCAR-8 ovarian; 91.4% in the experiment with OVCAR-5 ovarian; 104% with OVCAR-4 ovarian; 103% in the experiment on IGROV1 ovarian. Besides, the growth with OVCAR-3 ovarian was 110%; in the experiment with HS 578T breast, 98.7%; in the experiment on NCI/ADR-RES ovarian it was 102%.
Consider `O=C(N/N=C/c1ccc(OC(F)F)c(OC2CCCC2)c1)c1cnn2c1NC(c1ccccc1)C2` (stereo not given), for which the growth in the experiment with SR leukemia is 37.4%; with RPMI-8226 leukemia it was 73.9%; in the experiment with OVCAR-8 ovarian, 90.4%; in the experiment on OVCAR-5 ovarian, 93.7%; with OVCAR-4 ovarian, 61.3%; in the experiment on IGROV1 ovarian, 83.4%. The values for the growth in the experiment with OVCAR-3 ovarian, in the experiment with HS 578T breast and in the experiment with NCI/ADR-RES ovarian were 78.9%, 69.2% and 72.8%, respectively.
Regarding `CCCCOC(=O)C1OC(Oc2ccc3c(C)cc(=O)oc3c2)[C@@H](OC(C)=O)C(OC(C)=O)C1OC(C)=O` (stereo not given in full), the growth was 88.1% with SR leukemia; 97.9% with RPMI-8226 leukemia; 104% in the experiment with OVCAR-8 ovarian; 97.8% with OVCAR-5 ovarian; 101% in the experiment with OVCAR-4 ovarian; 101% with IGROV1 ovarian. In addition, the growth is 108% in the experiment on OVCAR-3 ovarian, 101% with HS 578T breast and 99.9% in the experiment on NCI/ADR-RES ovarian.
`CN1CCC(OC2c3ccccc3CCc3ccccc32)CC1`: the growth with SR leukemia was 96.5%; in the experiment on RPMI-8226 leukemia, 88%; in the experiment with OVCAR-8 ovarian it was 97.6%; in the experiment with OVCAR-5 ovarian it was 95.3%; in the experiment with OVCAR-4 ovarian, 94.4%; with SK-OV-3 ovarian, 96%. For the same compound, the growth in the experiment with IGROV1 ovarian is 109%; in the experiment on HS 578T breast, 87.4%; in the experiment on NCI/ADR-RES ovarian it was 96.5%.
